Results filed as inconclusive are left out. The source made the active and inactive calls. Calls follow the shape of the dose curve; as a rule, active = well fitted curve in the direction sought with a large enough effect; inconclusive = small, poorly fitted or top-dose-only effect, or another doubt; inactive = no such curve, though single readings can be large; an effect the other way counts as inactive or inconclusive.
Legend:
[1] = molecular target: Protein phosphatase 1D (Homo sapiens) (UniProt O15297); experiment: RapidFire Mass Spectrometry qHTS Assay for Modulators of WT P53-Induced Phosphatase 1 (WIP1) (AID 1347424);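 also: amount of dephosphorylated VEPPL-S-QETFS peptide product formed by WIP1; series mostly up to about 63 µM; plate controls were DMSO wells for no effect and GSK830371 inhibitor control at 10 µM for full effect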
In short: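 Mass-spectrometric measurement of dephosphorylated peptide after a 5 min room-temperature reaction of 10 nM WIP1 with 2 uM phosphopeptide, following 1 h compound preincubation in 30 mM MgCl2 buffer.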

[2] = molecular target: Protein phosphatase 1D (Homo sapiens) (UniProt O15297); experiment: Rhodamine-PBP qHTS Assay for Modulators of WT P53-Induced Phosphatase 1 (WIP1) (AID 1347425); also: % of control where 0% means no effect
In short: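 Read-out: Rhodamine-PBP fluorescence (ex 525/em 598 nm) for released Pi, read each minute for 11 min after adding 10 uM VEPPL-pS-QETFS; signal taken as f1 minus pre-substrate f0. Enzyme 5 nM WIP1 with 1 hr room-temperature compound preincubation.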

[3] = Primary qHTS for inhibitors of La Crosse Virus (LACV) - induced cell death in SH-SY5Y cells (AID 1508616);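 also: top concentration of the series differs between compounds; 0% = infected DMSO wells and 100% = uninfected DMSO wells; higher means more rescue of cells from virus-induced death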
In short: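 Screening measures cell viability in LACV-infected SH-SY5Y cultures. Compound was added before virus (0.01 MOI), and ATP was detected by luminescence 6 days later.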

[4] = molecular target: Calcium and integrin-binding protein 1 (Homo sapiens) (UniProt Q99828); experiment: Primary qHTS for Identification of Calcium Integrin Binding Protein 1 (CIB1) Competitor (AID 1508620);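 also: GST tagged CIB1 binding a fluorescein labelled alphaIIb integrin peptide tracer; top concentration of the series differs between compounds; % is scaled to controls: 0 for no effect and ±100 for the full control effect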
In short: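 Fluorescence polarization competition: CIB1-GST (1 uM final) preincubated with compound 15 min at room temperature, then FITC-labeled alphaIIb peptide (100 nM final) added for another 15 min. Polarization read at Ex 480/Em 540.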

Sequence of Calcium and integrin-binding protein 1 (Homo sapiens) (Q99828 whole entry, looked up): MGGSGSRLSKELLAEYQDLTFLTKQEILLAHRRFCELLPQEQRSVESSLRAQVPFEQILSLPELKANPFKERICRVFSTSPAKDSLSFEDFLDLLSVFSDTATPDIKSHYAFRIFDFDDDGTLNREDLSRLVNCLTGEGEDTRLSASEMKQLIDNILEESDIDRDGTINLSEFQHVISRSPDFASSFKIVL
Sequence of Protein phosphatase 1D (Homo sapiens) (O15297 whole entry, looked up): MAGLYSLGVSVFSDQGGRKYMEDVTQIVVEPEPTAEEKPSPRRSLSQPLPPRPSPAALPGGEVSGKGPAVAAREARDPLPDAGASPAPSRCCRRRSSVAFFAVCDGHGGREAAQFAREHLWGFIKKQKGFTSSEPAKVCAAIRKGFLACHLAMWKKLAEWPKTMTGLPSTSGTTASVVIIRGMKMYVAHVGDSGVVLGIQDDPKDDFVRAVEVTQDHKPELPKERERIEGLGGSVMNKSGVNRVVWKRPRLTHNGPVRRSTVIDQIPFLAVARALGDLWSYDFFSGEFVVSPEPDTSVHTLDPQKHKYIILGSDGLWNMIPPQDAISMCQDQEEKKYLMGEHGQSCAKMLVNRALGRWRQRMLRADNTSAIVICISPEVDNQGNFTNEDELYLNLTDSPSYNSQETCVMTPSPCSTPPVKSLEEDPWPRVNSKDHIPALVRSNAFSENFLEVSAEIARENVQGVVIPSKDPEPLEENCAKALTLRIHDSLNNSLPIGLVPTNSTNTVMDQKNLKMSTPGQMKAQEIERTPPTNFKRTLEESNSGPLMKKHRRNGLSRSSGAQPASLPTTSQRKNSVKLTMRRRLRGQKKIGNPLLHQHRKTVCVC

N=C(N)N
inactive: Potency [1] | outcome [2] | Potency [3] | Potency [4]

c1ccc(CCNc2nc(-c3ccccc3)cs2)cc1
inactive: Potency [1] | outcome [2] | Potency [3] | Potency [4]

[O-][n+]1ccccc1SSc1cccc[n+]1[O-]
inactive: Potency [1] | outcome [2] | Potency [4]

O=C(O)c1cc(O)c(O)c(O)c1
inactive: Potency [1] | outcome [2] | Potency [3] | Potency [4]

Cc1nc2ccccc2n1Cc1ccc(Cl)cc1
inactive: Potency [1] | outcome [2] | Potency [3] | Potency [4]

C=CCCCCCCCCC(=O)O
inactive: Potency [1] | outcome [2] | Potency [4]

CC(C(=O)O)c1ccc(C(=O)c2ccccc2)s1 (stereo unspecified)
inactive: Potency [1] | outcome [2] | Potency [4]

C#CC1(O)CC[C@H]2[C@@H]3CCC4=CCCC[C@@H]4[C@H]3CC[C@@]21C (stereo partly specified)
inactive: Potency [1] | outcome [2] | Potency [4]

O=C(O)Cc1cccc(-c2cc(CCCCCCc3ccc(O[C@H]4O[C@H](CO)[C@@H](O)[C@H](O)[C@@H]4O)c(-c4cccc(CC(=O)O)c4)c3)ccc2O[C@H]2O[C@H](CO)[C@@H](O)[C@H](O)[C@@H]2O)c1
inactive: activity change, negative = inhibition [1] -6.57% [at 0.505 µM] | activity change, negative = inhibition [2] -0.323% [at 0.575 µM] | activity change [3] -19% [at 0.0343 µM] | activity change, negative = inhibition [4] -8.49% [at 1.07 µM]

Nc1ccc([N+](=O)[O-])cc1O
inactive: Potency [1] | outcome [2] | Potency [4]

CCOC(=O)c1ccccc1O
inactive: Potency [1] | outcome [2] | Potency [3] | Potency [4]

CCCCCCCCCCCCOCCO
inactive: Potency [1] | outcome [2] | Potency [4]

O=C(O)/C=C\C(=O)O
inactive: Potency [1] | outcome [2] | Potency [4]

O=C(O)Cc1ccc2c(c1)C(=O)c1ccccc1CO2
inactive: Potency [1] | outcome [2] | Potency [3] | Potency [4]

CN(C)c1ccc(N=NS(=O)(=O)O)cc1
inactive: Potency [1] | outcome [2] | Potency [4]

CCCCCCCC/C=C/C(=O)O
inactive: Potency [1] | outcome [2] | Potency [3] | Potency [4]

c1ccc2sc(SN3CCOCC3)nc2c1
inactive: Potency [1] | outcome [2] | Potency [3] | Potency [4]

CNC(=O)c1c(I)c(NC(=O)CCCCC(=O)Nc2c(I)c(C(=O)O)c(I)c(C(=O)NC)c2I)c(I)c(C(=O)O)c1I
inactive: Potency [1] | outcome [2] | Potency [3] | Potency [4]

CO[C@@]1(NC(=O)Cc2cccs2)C(=O)N2C(C(=O)O)=C(COC(N)=O)CS[C@@H]21
inactive: Potency [1] | outcome [2] | Potency [4]

CCCSc1ccc2nc(NC(=O)OC)[nH]c2c1
inactive: Potency [1] | outcome [2] | Potency [4]

COC(=O)c1nc(Cl)c(Cl)nc1N
inactive: Potency [1] | outcome [2] | Potency [4]

COc1cc2c3cc1Oc1cc(ccc1O)C[C@@H]1c4c(cc(OC)c(O)c4Oc4ccc(cc4)C[C@@H]3N(C)CC2)CC[N+]1(C)C
inactive: Potency [1] | outcome [2] | Potency [3] | Potency [4]

S=c1[nH]c2ccccc2s1
inactive: Potency [1] | outcome [2] | Potency [3] | Potency [4]

COC(=O)C1=C(C)NC(C)=C(C(=O)OCC(C)=O)C1c1ccccc1[N+](=O)[O-] (stereo unspecified)
inactive: Potency [1] | outcome [2] | Potency [3] | Potency [4]

COC(=O)Nc1nc2ccc(C(=O)C3CC3)cc2[nH]1
inactive: Potency [1] | outcome [2] | Potency [4]

Clc1ccccc1-c1nc(-c2ccncc2)no1
inactive: Potency [1] | outcome [2] | Potency [3] | Potency [4]

CCCCCCCCCCCCCCCC(=O)OC(C)C
inactive: Potency [1] | outcome [2] | Potency [4]

Cc1ccc2c(n1)Oc1ccc(C(C)C(=O)OCC(=O)N(C)C)cc1C2 (stereo unspecified)
inactive: Potency [1] | outcome [2] | Potency [4]

Cc1c(Nc2ncccc2C(=O)O)cccc1C(F)(F)F
inactive: Potency [1] | outcome [2] | Potency [3] | Potency [4]

CC(=O)c1ccc(OCC(=O)N2CCCCC2)cc1
inactive: Potency [1] | outcome [2] | Potency [4]

COC(=O)C1=C(C)NC(C)=C(C(=O)OCC(C)C)C1c1ccccc1[N+](=O)[O-] (stereo unspecified)
inactive: Potency [1] | outcome [2] | Potency [3] | Potency [4]

CCCOC(=O)c1ccc(O)cc1
inactive: Potency [1] | outcome [2] | Potency [3] | Potency [4]

O=C(/C=C/c1ccccc1)NCCO
inactive: Potency [1] | outcome [2] | Potency [4]

NC(=O)C(c1ccccc1)(c1ccccc1)[C@@H]1CCN(CCc2ccc3c(c2)CCO3)C1
inactive: Potency [1] | outcome [2] | Potency [3] | Potency [4]

CC(=O)SCC(CC(=O)c1ccc(C)cc1)C(=O)O (stereo unspecified)
inactive: Potency [1] | outcome [2] | Potency [3] | Potency [4]

Cc1c(C(=O)O)c(O)cc2c1C(=O)c1c(O)c([C@@H]3O[C@H](CO)[C@@H](O)[C@H](O)[C@H]3O)c(O)c(O)c1C2=O
inactive: Potency [1] | outcome [2] | Potency [4]

c1ccc2sc(SSc3nc4ccccc4s3)nc2c1
inactive: Potency [1] | outcome [2] | activity change [3] 7.43% [at 1.78 µM] | Potency [4]
